These results are taken from the supplement of paper PMC11732987, “Enantioselective OTUD7B fragment discovery through chemoproteomics screening and high-throughput optimisation” (Communications Chemistry, 2025).

Structures are written as SMILES. Values without a mark were called inactive.

What all share (test): log2 ratio of Biotin-Ahx-Ub-VS probe labelling (fragment/DMSO); higher = less target engagement (more negative = stronger competition), active = hit call of the paper (q ≤ 0.05, log2 ratio ≤ -1)
Holding throughout (conditions): compound concentration: 200 uM; treatment time: 3 h

One experiment deals with T1, USP19 (UniProt O94966).
T1 sequence (whole entry): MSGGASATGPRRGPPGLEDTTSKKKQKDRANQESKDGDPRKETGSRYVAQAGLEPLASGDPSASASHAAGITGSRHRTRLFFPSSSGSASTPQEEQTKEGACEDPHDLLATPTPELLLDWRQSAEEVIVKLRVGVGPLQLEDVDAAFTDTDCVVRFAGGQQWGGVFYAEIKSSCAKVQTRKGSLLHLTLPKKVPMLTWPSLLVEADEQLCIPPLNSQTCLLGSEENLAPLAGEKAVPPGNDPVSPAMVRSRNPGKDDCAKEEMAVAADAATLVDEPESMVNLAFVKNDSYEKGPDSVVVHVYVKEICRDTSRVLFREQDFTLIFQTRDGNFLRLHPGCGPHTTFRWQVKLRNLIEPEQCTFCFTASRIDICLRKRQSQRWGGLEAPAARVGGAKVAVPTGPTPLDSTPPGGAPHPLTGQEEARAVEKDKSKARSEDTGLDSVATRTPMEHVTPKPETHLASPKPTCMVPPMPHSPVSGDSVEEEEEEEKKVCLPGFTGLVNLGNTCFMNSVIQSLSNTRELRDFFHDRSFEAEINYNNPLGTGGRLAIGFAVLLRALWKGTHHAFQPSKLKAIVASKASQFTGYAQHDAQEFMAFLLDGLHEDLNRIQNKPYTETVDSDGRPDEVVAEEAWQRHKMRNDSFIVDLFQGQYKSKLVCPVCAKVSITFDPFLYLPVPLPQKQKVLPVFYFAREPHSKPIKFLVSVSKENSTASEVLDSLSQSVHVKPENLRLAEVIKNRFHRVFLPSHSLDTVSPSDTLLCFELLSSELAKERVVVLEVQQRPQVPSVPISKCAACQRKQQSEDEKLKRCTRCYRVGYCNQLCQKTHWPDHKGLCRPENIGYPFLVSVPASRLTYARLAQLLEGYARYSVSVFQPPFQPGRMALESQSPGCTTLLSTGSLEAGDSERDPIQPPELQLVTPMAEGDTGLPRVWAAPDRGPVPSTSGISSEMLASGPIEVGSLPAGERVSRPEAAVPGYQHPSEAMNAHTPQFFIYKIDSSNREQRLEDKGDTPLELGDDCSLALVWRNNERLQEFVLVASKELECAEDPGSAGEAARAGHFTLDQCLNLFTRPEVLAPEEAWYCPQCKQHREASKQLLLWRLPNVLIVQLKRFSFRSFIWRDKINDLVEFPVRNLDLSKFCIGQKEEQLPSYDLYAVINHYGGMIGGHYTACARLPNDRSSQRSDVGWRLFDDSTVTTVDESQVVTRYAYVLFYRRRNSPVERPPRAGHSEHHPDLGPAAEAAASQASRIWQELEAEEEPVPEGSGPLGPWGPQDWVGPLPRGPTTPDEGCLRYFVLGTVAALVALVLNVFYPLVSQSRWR
In a few lines: (§1)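 Fragment (200 µM) or vehicle was incubated for 3 h with triplicate HEK293T lysate samples of 495 µg, which were then treated with Biotin-Ahx-Ub-VS at 0.5 µM final for 1 h. Labelled DUBs were enriched on NeutrAvidin, digested with LysC and trypsin, and analysed by diaPASEF LC-MS/MS. Values are average log2 fragment/vehicle ratios from an unpaired t-test on global-median-normalised Spectronaut label-free quantities, using proteins with ≥2 unique peptides.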

A further experiment deals with T2, USP22 (UniProt Q9UPT9).
T2 sequence (whole entry): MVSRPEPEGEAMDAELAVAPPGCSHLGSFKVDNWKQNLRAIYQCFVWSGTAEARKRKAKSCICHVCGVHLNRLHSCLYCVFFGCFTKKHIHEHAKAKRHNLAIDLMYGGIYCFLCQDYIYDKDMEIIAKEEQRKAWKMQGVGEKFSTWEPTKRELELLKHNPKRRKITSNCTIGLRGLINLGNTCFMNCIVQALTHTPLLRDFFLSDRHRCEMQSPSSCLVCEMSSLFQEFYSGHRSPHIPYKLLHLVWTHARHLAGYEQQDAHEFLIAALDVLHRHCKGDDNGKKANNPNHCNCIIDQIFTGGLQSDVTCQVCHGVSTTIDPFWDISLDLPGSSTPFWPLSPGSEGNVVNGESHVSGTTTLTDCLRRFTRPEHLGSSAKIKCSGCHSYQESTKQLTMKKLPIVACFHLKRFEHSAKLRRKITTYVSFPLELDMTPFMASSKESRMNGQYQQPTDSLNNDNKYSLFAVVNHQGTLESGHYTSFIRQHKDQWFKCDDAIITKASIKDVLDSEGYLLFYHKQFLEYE
The method, boiled down: as §1

A further experiment deals with USP24 (UniProt Q9UPU5). The method, boiled down:
as §1

The next experiment addresses T3, USP25 (UniProt Q9UHP3).
T3 sequence (whole entry): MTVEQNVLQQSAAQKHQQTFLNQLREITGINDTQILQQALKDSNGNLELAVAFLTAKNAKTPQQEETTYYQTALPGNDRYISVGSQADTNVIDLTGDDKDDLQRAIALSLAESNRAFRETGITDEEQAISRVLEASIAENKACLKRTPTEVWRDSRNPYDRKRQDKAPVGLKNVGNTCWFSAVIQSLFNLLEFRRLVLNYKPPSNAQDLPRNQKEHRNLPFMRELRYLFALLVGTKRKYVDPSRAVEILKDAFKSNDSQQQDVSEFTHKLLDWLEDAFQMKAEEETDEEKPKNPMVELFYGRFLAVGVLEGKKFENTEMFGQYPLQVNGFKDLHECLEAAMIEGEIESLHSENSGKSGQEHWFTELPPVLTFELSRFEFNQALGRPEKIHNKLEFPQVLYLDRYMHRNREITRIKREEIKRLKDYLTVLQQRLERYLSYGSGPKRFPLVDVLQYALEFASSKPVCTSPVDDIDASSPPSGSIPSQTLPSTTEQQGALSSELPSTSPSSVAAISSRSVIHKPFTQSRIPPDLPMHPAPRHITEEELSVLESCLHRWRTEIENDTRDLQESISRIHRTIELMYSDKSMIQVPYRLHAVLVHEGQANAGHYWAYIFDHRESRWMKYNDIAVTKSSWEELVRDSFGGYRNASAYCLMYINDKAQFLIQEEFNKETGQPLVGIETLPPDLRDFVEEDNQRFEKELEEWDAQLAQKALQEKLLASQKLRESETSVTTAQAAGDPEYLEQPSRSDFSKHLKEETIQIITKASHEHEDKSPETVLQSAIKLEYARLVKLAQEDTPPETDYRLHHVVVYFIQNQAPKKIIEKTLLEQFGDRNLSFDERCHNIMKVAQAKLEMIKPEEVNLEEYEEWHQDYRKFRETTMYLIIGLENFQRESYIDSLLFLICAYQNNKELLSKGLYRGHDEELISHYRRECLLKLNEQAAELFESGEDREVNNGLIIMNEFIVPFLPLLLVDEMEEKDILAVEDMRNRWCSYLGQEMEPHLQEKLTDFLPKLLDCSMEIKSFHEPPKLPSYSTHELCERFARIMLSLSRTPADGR
In a few lines:
as §1

The target of a further experiment is T4, USP28 (UniProt Q96RU2).
T4 sequence (whole entry): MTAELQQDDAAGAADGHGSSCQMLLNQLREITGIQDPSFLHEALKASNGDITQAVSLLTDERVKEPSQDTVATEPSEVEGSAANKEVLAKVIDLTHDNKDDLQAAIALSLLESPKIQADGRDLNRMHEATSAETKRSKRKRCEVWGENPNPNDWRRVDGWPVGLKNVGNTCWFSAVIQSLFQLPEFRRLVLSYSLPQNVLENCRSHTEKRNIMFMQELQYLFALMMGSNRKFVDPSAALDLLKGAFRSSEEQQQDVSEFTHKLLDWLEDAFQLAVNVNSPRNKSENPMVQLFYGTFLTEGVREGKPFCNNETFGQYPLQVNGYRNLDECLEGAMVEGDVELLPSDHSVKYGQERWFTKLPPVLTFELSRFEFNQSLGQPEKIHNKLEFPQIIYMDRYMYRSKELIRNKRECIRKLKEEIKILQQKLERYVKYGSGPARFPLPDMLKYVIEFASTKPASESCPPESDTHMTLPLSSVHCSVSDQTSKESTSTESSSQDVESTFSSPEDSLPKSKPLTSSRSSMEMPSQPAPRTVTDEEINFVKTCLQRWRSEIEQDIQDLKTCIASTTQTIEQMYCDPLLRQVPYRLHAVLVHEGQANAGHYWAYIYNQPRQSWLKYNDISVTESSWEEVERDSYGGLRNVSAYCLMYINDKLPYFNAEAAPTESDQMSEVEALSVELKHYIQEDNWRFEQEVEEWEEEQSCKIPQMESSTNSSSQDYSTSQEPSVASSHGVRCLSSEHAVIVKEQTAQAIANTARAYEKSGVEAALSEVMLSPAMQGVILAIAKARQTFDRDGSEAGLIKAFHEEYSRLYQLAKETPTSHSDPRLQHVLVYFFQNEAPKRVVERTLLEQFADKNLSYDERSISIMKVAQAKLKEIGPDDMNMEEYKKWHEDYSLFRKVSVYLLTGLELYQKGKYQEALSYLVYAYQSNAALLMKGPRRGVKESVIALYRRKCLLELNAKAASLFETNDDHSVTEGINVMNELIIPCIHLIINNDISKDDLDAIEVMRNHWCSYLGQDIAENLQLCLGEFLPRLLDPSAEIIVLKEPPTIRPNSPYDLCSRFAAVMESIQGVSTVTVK
In a few lines:
as §1

Chain of USP24 (Q9UPU5 whole entry): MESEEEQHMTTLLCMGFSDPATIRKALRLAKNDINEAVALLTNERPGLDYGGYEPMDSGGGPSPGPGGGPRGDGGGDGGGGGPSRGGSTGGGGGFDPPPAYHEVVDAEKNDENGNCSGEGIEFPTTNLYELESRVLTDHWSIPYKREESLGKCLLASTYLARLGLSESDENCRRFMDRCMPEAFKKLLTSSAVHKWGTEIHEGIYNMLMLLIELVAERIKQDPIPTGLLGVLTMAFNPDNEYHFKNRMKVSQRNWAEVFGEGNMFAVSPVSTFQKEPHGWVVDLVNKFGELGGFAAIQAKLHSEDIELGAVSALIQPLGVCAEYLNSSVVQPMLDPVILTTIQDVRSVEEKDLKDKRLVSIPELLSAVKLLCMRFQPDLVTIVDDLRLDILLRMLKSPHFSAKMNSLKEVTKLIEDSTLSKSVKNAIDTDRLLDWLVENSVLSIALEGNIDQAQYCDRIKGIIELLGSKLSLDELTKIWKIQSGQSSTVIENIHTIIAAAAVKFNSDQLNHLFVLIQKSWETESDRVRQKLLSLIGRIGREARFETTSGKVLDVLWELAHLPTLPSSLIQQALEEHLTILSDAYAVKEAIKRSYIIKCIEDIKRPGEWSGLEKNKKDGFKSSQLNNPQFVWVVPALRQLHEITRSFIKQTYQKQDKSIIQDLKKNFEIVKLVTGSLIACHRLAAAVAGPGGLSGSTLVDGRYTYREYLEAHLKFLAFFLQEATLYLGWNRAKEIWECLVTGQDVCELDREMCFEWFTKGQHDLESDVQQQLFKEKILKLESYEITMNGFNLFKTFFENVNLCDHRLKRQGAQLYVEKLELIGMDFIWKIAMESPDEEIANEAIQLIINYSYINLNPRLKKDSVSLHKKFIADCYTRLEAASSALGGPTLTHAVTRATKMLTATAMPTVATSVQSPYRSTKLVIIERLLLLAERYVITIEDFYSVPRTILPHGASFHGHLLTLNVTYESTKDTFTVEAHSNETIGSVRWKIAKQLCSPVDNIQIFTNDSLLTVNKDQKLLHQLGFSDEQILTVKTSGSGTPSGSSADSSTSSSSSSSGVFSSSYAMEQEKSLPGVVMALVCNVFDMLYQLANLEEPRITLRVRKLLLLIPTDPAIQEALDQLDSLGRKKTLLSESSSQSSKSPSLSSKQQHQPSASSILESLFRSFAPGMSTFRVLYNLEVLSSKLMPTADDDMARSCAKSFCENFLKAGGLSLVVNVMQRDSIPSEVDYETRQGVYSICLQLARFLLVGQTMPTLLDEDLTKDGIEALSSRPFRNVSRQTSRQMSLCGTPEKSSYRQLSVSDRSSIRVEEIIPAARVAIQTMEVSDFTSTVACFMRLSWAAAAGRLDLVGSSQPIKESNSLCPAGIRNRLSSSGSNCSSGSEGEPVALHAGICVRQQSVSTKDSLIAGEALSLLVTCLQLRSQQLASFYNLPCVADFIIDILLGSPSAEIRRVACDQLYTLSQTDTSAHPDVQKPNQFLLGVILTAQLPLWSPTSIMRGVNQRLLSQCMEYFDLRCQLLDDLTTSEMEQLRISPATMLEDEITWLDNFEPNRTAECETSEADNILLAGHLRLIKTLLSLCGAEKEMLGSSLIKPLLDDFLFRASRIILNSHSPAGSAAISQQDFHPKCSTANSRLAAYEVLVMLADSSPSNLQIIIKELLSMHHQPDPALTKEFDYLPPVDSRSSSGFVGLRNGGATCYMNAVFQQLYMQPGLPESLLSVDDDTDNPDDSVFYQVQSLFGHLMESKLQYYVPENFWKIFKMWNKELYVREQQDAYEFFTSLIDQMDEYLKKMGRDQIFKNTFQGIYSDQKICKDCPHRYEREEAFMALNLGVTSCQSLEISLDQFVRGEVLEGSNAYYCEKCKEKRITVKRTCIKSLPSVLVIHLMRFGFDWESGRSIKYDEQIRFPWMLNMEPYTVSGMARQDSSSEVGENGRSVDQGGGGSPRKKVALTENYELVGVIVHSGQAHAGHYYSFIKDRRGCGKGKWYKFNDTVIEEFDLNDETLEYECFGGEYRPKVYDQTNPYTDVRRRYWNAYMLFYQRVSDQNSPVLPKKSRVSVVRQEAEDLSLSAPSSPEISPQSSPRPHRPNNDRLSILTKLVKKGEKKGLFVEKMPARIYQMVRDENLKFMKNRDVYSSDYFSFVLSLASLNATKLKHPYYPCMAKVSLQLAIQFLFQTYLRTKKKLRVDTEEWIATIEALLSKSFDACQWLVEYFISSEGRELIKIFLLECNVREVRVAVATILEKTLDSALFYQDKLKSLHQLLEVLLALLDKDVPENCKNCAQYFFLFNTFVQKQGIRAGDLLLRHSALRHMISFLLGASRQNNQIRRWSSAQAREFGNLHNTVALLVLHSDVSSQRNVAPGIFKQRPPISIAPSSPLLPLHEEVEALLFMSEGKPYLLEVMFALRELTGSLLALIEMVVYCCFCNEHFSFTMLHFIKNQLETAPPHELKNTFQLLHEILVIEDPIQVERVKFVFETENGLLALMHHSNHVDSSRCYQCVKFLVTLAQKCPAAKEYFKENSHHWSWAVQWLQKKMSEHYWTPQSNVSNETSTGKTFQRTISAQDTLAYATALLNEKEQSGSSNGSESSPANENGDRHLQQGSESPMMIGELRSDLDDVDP

`O=C(CCl)Nc1cc2c(cc1Cl)OCCCO2`: the “log2 ratio of Biotin-Ahx-Ub-VS probe labelling” value with USP19 was 0.113; with USP22, 0.133; in the experiment with USP24, 0.00346; with USP25 it was -2.47 (active); in the experiment with USP28, -1.92 (active).
